# In the supplement of paper PMC8728848:
# Shown is part of a subset that was picked to be rich in the strongest signals.
# Key:
# Assay in all cases: glycan array binding signal (z-score within array); higher = stronger binding
# Details in all cases: glycan notation: IUPAC condensed, linker removed
# [1] = biological target: Man(a1-2)Man(a1-3)[Man(a1-2)Man(a1-6)]Man(a1-6)[Man(a1-2)Man(a1-2)Man(a1-3)]Man
# Summary of the method: (§1)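 Columns mapping to the same glycan were averaged after glycan names were converted to IUPAC-condensed notation. The data come from 3228 arrays in the Consortium for Functional Glycomics database, limited to those with an available protein sequence. Binding is reported as a within-array Z-score averaged across arrays of one protein sequence and across linkers.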
# [2] = biological target: Man(a1-2)Man(a1-6)[Man(a1-3)]Man(a1-6)[Man(a1-2)Man(a1-2)Man(a1-3)]Man(b1-4)GlcNAc(b1-4)GlcNAc
# Summary of the method: as §1
# [3] = biological target: Man(a1-3)[Man(a1-6)]Man(a1-6)[Man(a1-3)]Man(b1-4)GlcNAc(b1-4)GlcNAc
# Summary of the method: as §1
# [4] = biological target: Man(a1-3)[Man(a1-6)]Man(b1-4)GlcNAc(b1-4)GlcNAc
# Summary of the method: as §1
# [5] = biological target: Neu5Ac(a2-3)Gal(b1-3)GlcNAc(b1-2)Man
# Summary of the method: as §1
# [6] = biological target: Neu5Ac(a2-3)Gal(b1-3)[GlcNAc(b1-6)]GalNAc
# Summary of the method: as §1
# [7] = biological target: Neu5Ac(a2-3)Gal(b1-3)]Neu5Ac(a2-3)Gal(b1-4)]GlcNAc
# Summary of the method: as §1
# [8] = biological target: Neu5Ac(a2-3)Gal(b1-4)GlcNAc(b1-3)Gal(b1-4)GlcNAc(b1-3)Gal(b1-4)GlcNAc
# Summary of the method: as §1
# [9] = biological target: Neu5Ac(a2-3)Gal(b1-4)GlcNAc(b1-6)GalNAc
# Summary of the method: as §1
# Neu5Ac(a2-3)GalNAc = biological target: Neu5Ac(a2-3)GalNAc
# Summary of the method: as §1
# [10] = biological target: Neu5Ac(a2-6)Gal(b1-4)GlcNAc(b1-2)Man(a1-6)[Man(a1-3)]Man(b1-4)GlcNAc(b1-4)GlcNAc
# Summary of the method: as §1
# [11] = biological target: Neu5Ac(a2-6)Gal(b1-4)GlcNAc(b1-3)Gal(b1-3)GlcNAc
# Summary of the method: as §1
# [12] = biological target: Neu5Ac(a2-6)Gal(b1-4)GlcNAc(b1-3)Gal(b1-4)GlcNAc(b1-3)Gal(b1-4)GlcNAc
# Summary of the method: as §1
# [13] = biological target: Neu5Ac(a2-6)Gal(b1-4)GlcNAc(b1-3)Gal(b1-4)GlcNAc(b1-3)GalNAc
# Summary of the method: as §1
# [14] = biological target: Neu5Ac(a2-6)Gal(b1-4)GlcNAc(b1-3)GalNAc
# Summary of the method: as §1
# [15] = biological target: Neu5Ac(a2-6)Gal(b1-4)GlcNAc(b1-6)[Gal(b1-3)GlcNAc(b1-3)]Gal(b1-4)Glc
# Summary of the method: as §1
# [16] = biological target: Neu5Ac(a2-6)GalNAc(b1-4)GlcNAc
# Summary of the method: as §1
# [17] = biological target: Neu5Ac(a2-8)Neu5Ac(a2-3)Gal(b1-3)GalNAc(b1-4)[Neu5Ac(a2-3)]Gal(b1-4)Glc
# Summary of the method: as §1
# [18] = biological target: Neu5Ac(a2-8)Neu5Ac(a2-3)[GalNAc(b1-4)]Gal(b1-4)Glc
# Summary of the method: as §1
# [19] = biological target: Neu5Ac(a2-8)Neu5Ac(a2-8)Neu5Ac
# Summary of the method: as §1
# Neu5Gc(a2-6)GalNAc = biological target: Neu5Gc(a2-6)GalNAc
# Summary of the method: as §1
# [20] = biological target: Fuc(a1-2)Gal(b1-4)GlcNAc(b1-3)Gal(b1-4)GlcNAc(b1-3)Gal(b1-4)GlcNAc
# Summary of the method: as §1
# [21] = biological target: Fuc(a1-2)Gal(b1-4)[Fuc(a1-3)]GlcNAc(b1-2)Man(a1-6)[Fuc(a1-2)Gal(b1-4)[Fuc(a1-3)]GlcNAc(b1-2)Man(a1-3)]Man(b1-4)GlcNAc(b1-4)[Fuc(a1-6)]GlcNAc
# Summary of the method: as §1
# [22] = biological target: Fuc(a1-2)Gal6S(b1-3)GlcNAc6S
# Summary of the method: as §1
# [23] = biological target: Fuc(a1-2)Gal6S(b1-4)Glc6S
# Summary of the method: as §1
# [24] = biological target: Fuc(a1-2)[Gal(a1-3)]Gal(b1-4)[Fuc(a1-3)]Glc
# Summary of the method: as §1
# [25] = biological target: Fuc(a1-3)[Gal(b1-4)]GlcNAc(b1-2)Man(a1-3)[Fuc(a1-3)[Gal(b1-4)]GlcNAc(b1-2)Man(a1-6)]Man(b1-4)GlcNAc(b1-4)[Fuc(a1-6)]GlcNAc
# Summary of the method: as §1
# [26] = biological target: Fuc(a1-3)[GalNAc(b1-4)]GlcNAc
# Summary of the method: as §1
# [27] = biological target: Gal(a1-3)Gal(b1-3)GlcNAc(b1-2)Man(a1-3)[Gal(a1-3)Gal(b1-3)GlcNAc(b1-2)Man(a1-6)]Man(b1-4)GlcNAc(b1-4)GlcNAc
# Summary of the method: as §1
# [28] = biological target: Gal(a1-3)Gal(b1-3)GlcNAc(b1-3)GalNAc
# Summary of the method: as §1
# [29] = biological target: Gal(a1-3)Gal(b1-4)GlcNAc(b1-3)GalNAc
# Summary of the method: as §1
# [30] = biological target: Gal(a1-4)Gal(b1-3)GlcNAc(b1-2)Man(a1-3)[Gal(a1-4)Gal(b1-3)GlcNAc(b1-2)Man(a1-6)]Man(b1-4)GlcNAc(b1-4)GlcNAc
# Summary of the method: as §1
# [31] = biological target: Gal(a1-4)Gal(b1-4)GlcNAc(b1-2)Man(a1-3)[Gal(a1-4)Gal(b1-4)GlcNAc(b1-2)Man(a1-6)]Man(b1-4)GlcNAc(b1-4)GlcNAc
# Summary of the method: as §1
# [32] = biological target: Gal(b1-3)GlcNAc(b1-3)Gal(b1-4)GlcNAc
# Summary of the method: as §1
# [33] = biological target: Gal(b1-3)GlcNAc(b1-3)Gal(b1-4)GlcNAc(b1-6)[Gal(b1-3)GlcNAc(b1-3)]Gal(b1-4)Glc
# Summary of the method: as §1
# [34] = biological target: Gal(b1-3)GlcNAc(b1-3)GalNAc
# Summary of the method: as §1
# [35] = biological target: Gal(b1-3)GlcNAc(b1-6)Gal(b1-4)GlcNAc
# Summary of the method: as §1
# [36] = biological target: Gal(b1-4)GlcNAc(a1-6)Gal(b1-4)GlcNAc
# Summary of the method: as §1
# [37] = biological target: Gal(b1-4)GlcNAc(b1-2)Man(a1-3)[Gal(b1-4)GlcNAc(b1-2)Man(a1-6)]Man(b1-4)GlcNAc(b1-4)[Fuc(a1-6)]GlcNAc
# Summary of the method: as §1
# [38] = biological target: Gal(b1-4)GlcNAc(b1-2)Man(a1-6)Man(b1-4)GlcNAc(b1-4)GlcNAc
# Summary of the method: as §1
# [39] = biological target: Gal(b1-4)GlcNAc(b1-3)Gal(b1-4)Glc
# Summary of the method: as §1
# [40] = biological target: Gal(b1-4)GlcNAc(b1-6)Gal(b1-4)GlcNAc
# Summary of the method: as §1
# [41] = biological target: GalNAc(b1-3)Gal(a1-4)Gal(b1-4)GlcNAc(b1-3)Gal(b1-4)Glc
# Summary of the method: as §1
# [42] = biological target: GalNAc(b1-3)Gal(a1-6)Gal(b1-4)Glc
# Summary of the method: as §1
# GlcA(b1-3)GlcNAc = biological target: GlcA(b1-3)GlcNAc
# Summary of the method: as §1
# GlcA(b1-6)Gal = biological target: GlcA(b1-6)Gal
# Summary of the method: as §1
# [43] = biological target: GlcNAc(a1-4)Gal(b1-4)GlcNAc(b1-3)Gal(b1-4)GlcNAc(b1-3)Gal(b1-4)GlcNAc
# Summary of the method: as §1
# [44] = biological target: GlcNAc(a1-4)Gal(b1-4)GlcNAc(b1-3)Gal(b1-4)[Fuc(a1-3)]GlcNAc(b1-3)Gal(b1-4)[Fuc(a1-3)]GlcNAc
# Summary of the method: as §1
# [45] = biological target: GlcNAc(b1-2)Man(a1-3)[GlcNAc(b1-2)Man(a1-6)]Man(b1-4)GlcNAc(b1-4)GlcNAc
# Summary of the method: as §1
# [46] = biological target: GlcNAc(b1-2)[GlcNAc(b1-4)]Man(a1-3)[GlcNAc(b1-2)Man(a1-6)]Man(b1-4)GlcNAc(b1-4)GlcNAc
# Summary of the method: as §1
# [47] = biological target: GlcNAc(b1-3)Gal(b1-4)GlcNAc
# Summary of the method: as §1
binder,measurement,setting,value
PhypaEULS3 (Physcomitrella patens) (protein) MLPVRLHCKADPNFNLAAVPGQGPVMVPFSPNDDFQVWYKDVTMSTRVKDETGSSAFSLINKATGQALRHAPEDLAQCLLADYDSNALDQTVLWTMSEDMGQGYCCIRLASQITRNLDVFRGDKKSGGVKEGSPVITFAWKKQDNQIWKMITAILEQKLISEEDLNSAVDHHHHHH,glycan array binding signal (z-score),[1],-0.367
same,glycan array binding signal (z-score),[2],2.25
same,glycan array binding signal (z-score),[3],-0.185
same,glycan array binding signal (z-score),[4],0.192
same,glycan array binding signal (z-score),[5],-0.422
same,glycan array binding signal (z-score),[6],3.83
same,glycan array binding signal (z-score),[7],0.062
same,glycan array binding signal (z-score),[8],0.343
same,glycan array binding signal (z-score),[9],2.29
same,glycan array binding signal (z-score),Neu5Ac(a2-3)GalNAc,-0.098
same,glycan array binding signal (z-score),[10],-0.347
same,glycan array binding signal (z-score),[11],0.4
same,glycan array binding signal (z-score),[12],0.398
same,glycan array binding signal (z-score),[13],0.528
same,glycan array binding signal (z-score),[14],0.678
same,glycan array binding signal (z-score),[15],0.339
same,glycan array binding signal (z-score),[16],0.235
same,glycan array binding signal (z-score),[17],-0.561
same,glycan array binding signal (z-score),[18],-0.005
same,glycan array binding signal (z-score),[19],-0.561
same,glycan array binding signal (z-score),Neu5Gc(a2-6)GalNAc,2.46
"RVL (Remusatia vivipara), B5LYJ9 (protein) MAKLLLFLLPAILGLLVPRSAVALGTNYLLSGQTLDTEGHLKNGDFDLVMQDDCNLVLYNGNWQSNTANNGRDCKLTLTDYGELVIKNGDGSTVWKSGAQSVKGNYAAVVHPDGRLVVLGPSVFKIDPWVRGLNSLRFRNIPFTNNLLFSGQVLYGDGRLTAKNHQLVMQGDCNLVLYGGKYGWQSNTHGNGEHCFLRLNHKGELIIKDDDFKTIWSSRSSSKQGEYVLILQDDGFGVIYGPAIFETSSKRSIAAS",glycan array binding signal (z-score),[20],-0.272
same,glycan array binding signal (z-score),[21],9.79
same,glycan array binding signal (z-score),[22],0.483
same,glycan array binding signal (z-score),[23],-0.151
same,glycan array binding signal (z-score),[24],-0.32
same,glycan array binding signal (z-score),[25],0.076
same,glycan array binding signal (z-score),[26],-0.292
same,glycan array binding signal (z-score),[27],0.313
same,glycan array binding signal (z-score),[28],-0.166
same,glycan array binding signal (z-score),[29],-0.178
same,glycan array binding signal (z-score),[30],1.75
same,glycan array binding signal (z-score),[31],1.93
same,glycan array binding signal (z-score),[32],-0.252
same,glycan array binding signal (z-score),[33],-0.574
same,glycan array binding signal (z-score),[34],-0.055
same,glycan array binding signal (z-score),[35],0.004
same,glycan array binding signal (z-score),[36],-0.142
same,glycan array binding signal (z-score),[37],7.05
same,glycan array binding signal (z-score),[38],-0.136
same,glycan array binding signal (z-score),[39],-0.252
same,glycan array binding signal (z-score),[40],-0.216
same,glycan array binding signal (z-score),[41],-0.066
same,glycan array binding signal (z-score),[42],-0.17
same,glycan array binding signal (z-score),GlcA(b1-3)GlcNAc,-0.098
same,glycan array binding signal (z-score),GlcA(b1-6)Gal,-0.23
same,glycan array binding signal (z-score),[43],0.124
same,glycan array binding signal (z-score),[44],0.3
same,glycan array binding signal (z-score),[45],0.913
same,glycan array binding signal (z-score),[46],2.4
same,glycan array binding signal (z-score),[47],-0.145
